# Assay results reported in PubChem BioAssay (Tox21).
# Several values for one entry are separate records, joined by “and”; a condition that tells them apart may be missing. Identical values can stand only once. Records with an inconclusive call do not appear. Where a call stands in place of a potency, no number is given. Some compounds were tested as several samples or in several runs, with calls that do not always agree. Activity calls are given as the source filed them. Unless noted, the call rests on the fitted dose curve; in most records, active means well fitted curve in the direction sought with a large enough effect in the repeat runs; inconclusive means weak or mixed curves; inactive means no such curve, though single readings can be large; an effect the other way counts as inactive or inconclusive.
# What was measured:
# [1] = qHTS assay to test for compound auto fluorescence at 535 nm (green) in HEK293 cells (AID 720680)
# [2] = qHTS assay to test for compound auto fluorescence at 460 nm (blue) in HEK293 cell free culture (AID 720681)
# Outline: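 Test compounds were pinned into cell-free culture medium (DMEM with 10% FBS) and fluorescence was read directly at Ex/Em 405/460 nm. Signals were expressed as fluorescence equivalents of triamterene, with DMSO vehicle as control.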
# [3] = qHTS assay to test for compound auto fluorescence at 535 nm (green) in HEK293 cell free culture (AID 720682)
# Outline: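 Read-out: 485/535 nm fluorescence intensity, calibrated against fluorescein. Medium only (DMEM + 10% FBS, no cells); test compound or DMSO vehicle added by pintool before plate reading.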
# [4] = qHTS assay to test for compound auto fluorescence at 590 nm (red) in HEK293 cell free culture (AID 720683)
# Outline: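 Tox21 10K library compounds were pinned into cell-free DMEM with 10% FBS and fluorescence was read at excitation 540 nm. Activity is expressed as Rose Bengal sodium equivalency.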
# [5] = qHTS assay to test for compound auto fluorescence at 590 nm (red) in HepG2 cell free culture (AID 720684)
# Outline: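 Measured in medium alone (MEM containing 10% FBS) following pintool addition of compound; emission at 590 nm with 540 nm excitation, referenced to Rose Bengal sodium.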
# [6] = qHTS assay to test for compound auto fluorescence at 460 nm (blue) in HepG2 cell free culture (AID 720685)
# Outline: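 Compound (23 nL) or DMSO pinned into cell-free MEM with 10% FBS; blue fluorescence read at 405/460 nm excitation/emission, expressed as auto-fluorescence equivalency to triamterene.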
# [7] = qHTS assay to test for compound auto fluorescence at 535 nm (green) in HepG2 cell free culture (AID 720686)
# [8] = biological target: Glucocorticoid receptor (Homo sapiens) (UniProt P04150); assay: qHTS assay to identify small molecule agonists of the glucocorticoid receptor (GR) signaling pathway (AID 720691; active means well fitted activation curve with a large enough effect in the signal ratio in the repeat runs, not every such curve was filed as active; the % refers to the signal ratio)
# Sequence of Glucocorticoid receptor (Homo sapiens) (P04150 whole entry, looked up): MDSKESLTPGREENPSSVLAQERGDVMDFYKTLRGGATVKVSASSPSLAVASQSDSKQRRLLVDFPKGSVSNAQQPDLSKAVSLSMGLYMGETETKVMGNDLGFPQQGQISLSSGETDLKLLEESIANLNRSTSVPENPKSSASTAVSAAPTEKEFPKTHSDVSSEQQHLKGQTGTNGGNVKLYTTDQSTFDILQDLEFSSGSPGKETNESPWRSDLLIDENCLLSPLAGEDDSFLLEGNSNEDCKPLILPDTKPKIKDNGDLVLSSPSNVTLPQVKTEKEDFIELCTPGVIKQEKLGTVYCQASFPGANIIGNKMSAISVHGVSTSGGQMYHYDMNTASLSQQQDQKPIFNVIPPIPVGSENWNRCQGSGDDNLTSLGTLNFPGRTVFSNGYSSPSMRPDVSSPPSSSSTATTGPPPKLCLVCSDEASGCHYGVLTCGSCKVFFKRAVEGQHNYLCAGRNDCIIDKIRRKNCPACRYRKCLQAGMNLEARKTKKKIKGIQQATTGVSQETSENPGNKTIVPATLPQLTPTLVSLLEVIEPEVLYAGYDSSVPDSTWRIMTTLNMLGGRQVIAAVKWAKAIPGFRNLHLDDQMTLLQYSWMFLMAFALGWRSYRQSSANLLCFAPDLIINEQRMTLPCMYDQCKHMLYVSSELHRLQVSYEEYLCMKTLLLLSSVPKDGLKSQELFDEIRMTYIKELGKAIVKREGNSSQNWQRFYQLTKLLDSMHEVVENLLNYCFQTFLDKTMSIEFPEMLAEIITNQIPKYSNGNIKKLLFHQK
# Outline: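 qHTS in GR-bla HeLa cells: 4 h settling at 37 C/5% CO2, 18 h compound incubation at 37 C, 2 h LiveBLAzer B/G FRET substrate at room temperature, fluorescence intensity measured.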
# [9] = biological target: Glucocorticoid receptor (Homo sapiens) (UniProt P04150); assay: qHTS assay to identify small molecule antagonists of the glucocorticoid receptor (GR) signaling pathway (AID 720692; active means well fitted inhibition curve with a large enough effect in the signal ratio in the repeat runs, not every such curve was filed as active; the % refers to the signal ratio)
# Outline: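 Inhibition of glucocorticoid signalling is measured in HeLa cells with a GRE-controlled beta-lactamase reporter; cells are co-treated with compound and 5 nM dexamethasone (final) for 18 h before FRET substrate readout.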
# [10] = qHTS assay to identify small molecule antagonists of the glucocorticoid receptor (GR) signaling pathway - cell viability counter screen (AID 720693); further: nearly all actives have a fitted effect of over 55% in size; further: potency means the concentration at half of the fitted maximal effect
# [11] = qHTS assay for identifying genotoxic compounds that show differential cytotoxicity against isogenic chicken DT40 cell lines with known DNA damage response pathways - wild type cell line (AID 743012); further: nearly all actives have a fitted effect of over 60% in size; further: potency means the concentration at half of the fitted maximal effect
# Outline: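 First, wild type DT40 cells were plated at 300 per well and equilibrated about 0.5 h at 37 C/5% CO2. Next, compounds in DMSO were added and exposure lasted 40 h. Finally, CellTiter-Glo was added for 30 min at room temperature and luminescence recorded.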
# [12] = qHTS assay for identifying genotoxic compounds that show differential cytotoxicity against isogenic chicken DT40 cell lines with known DNA damage response pathways - Rev3 mutant cell line (AID 743014); further: nearly all actives have a fitted effect of over 55% in size; further: potency means the concentration at half of the fitted maximal effect
# [13] = qHTS assay for identifying genotoxic compounds that show differential cytotoxicity against isogenic chicken DT40 cell lines with known DNA damage response pathways - Rad54/Ku70 mutant cell line (AID 743015); further: nearly all actives have a fitted effect of over 60% in size; further: potency means the concentration at half of the fitted maximal effect
# [14] = qHTS assay to identify small molecule antagonists of the androgen receptor (AR) signaling pathway - cell viability counter screen (AID 743033; further: nearly all actives have a fitted effect of over 45% in size; further: potency means the concentration at half of the fitted maximal effect)
# [15] = qHTS assay to identify small molecule antagonists of the androgen receptor (AR) signaling pathway using the MDA cell line - cell viability counter screen (AID 743041; further: nearly all actives have a fitted effect of over 45% in size; further: potency means the concentration at half of the fitted maximal effect)
# Outline: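 Viability counter screen run alongside the AR antagonist reporter: cells seeded 5 h before compound, R1881 added, 16 h incubation at 37C without CO2, fluorescent CellTiter-Fluor signal quantified.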
# [16] = qHTS assay to test for compound auto fluorescence at 460 nm (blue) in HepG2 cells (AID 720687)
# Outline: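 Cells (2,000/well in MEM with 10% FBS) attached overnight at 37 C, then were exposed to compound or DMSO for 1 hr at 37 C, 5% CO2. Fluorescence read at Ex/Em 405/460 nm, expressed as triamterene-equivalent signal.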
SMILES,outcome [1],Potency [2],outcome [3],outcome [4],outcome [5],Potency [6],outcome [7],outcome [8],Potency [9],Potency [10],Potency [11],Potency [12],Potency [13],Potency [14],Potency [15],Potency [16]
CCOS(=O)(=O)OCC,inactive,inactive,inactive,inactive,inactive,inactive,inactive,inactive,inactive,inactive,inactive,inactive and 54.5 µM (active),inactive,inactive,inactive,
CC(C)(c1ccccc1)c1ccc(O)c(C(C)(C)c2ccccc2)c1,inactive,inactive,inactive,inactive,inactive,inactive,inactive,,,21.7 µM (active) and 24.5 µM (active),21.5 µM (active) and 9.69 µM (active),15.2 µM (active) and 8.63 µM (active),13.6 µM (active) and 9.69 µM (active),48.5 µM (active) and 49 µM (active),,inactive
N#CCCCCC#N,inactive,inactive,inactive,inactive,inactive,inactive,inactive,,,inactive,inactive,inactive,inactive,inactive,inactive,inactive
Cc1ccc([N+](=O)[O-])cc1,inactive,inactive,inactive,inactive,inactive,inactive,inactive,,inactive,inactive,inactive,inactive,inactive,inactive,inactive,inactive
CCCCCCCCCC(CC)c1ccc(S(=O)(=O)O)cc1 (stereo not drawn),inactive,inactive,inactive,inactive,inactive,inactive,inactive,inactive,inactive,,inactive and 18.8 µM (active),,inactive and 30.6 µM (active) and 47.2 µM (active),inactive,inactive,inactive
N#Cc1c(Cl)c(Cl)c(Cl)c(C#N)c1Cl,inactive,inactive,inactive,inactive,inactive,inactive,inactive,,,21.5 µM (active) and 21.9 µM (active),268 nM (active) and 122 nM (active),213 nM (active) and 172 nM (active),268 nM (active) and 154 nM (active),2.41 µM (active) and 1.55 µM (active),4.76 µM (active) and 6.11 µM (active),inactive
O=[N+]([O-])c1ccc(Nc2ccccc2)cc1,inactive,inactive,inactive,inactive,inactive,inactive,inactive,,,43.6 µM (active),15.4 µM (active),54.9 µM (active) and 13.7 µM (active),30.9 µM (active) and 10.9 µM (active),38.9 µM (active),61.6 µM (active) and 61.1 µM (active),inactive
Cl,inactive,inactive,inactive,inactive,inactive,inactive,inactive,,,inactive,inactive and 54.5 µM (active),inactive and 48.6 µM (active),inactive,inactive,inactive,inactive
Clc1ccc(C(Cl)(Cl)Cl)cc1,inactive,inactive,inactive,inactive,inactive,inactive,inactive,inactive,,inactive,inactive,inactive,inactive,inactive,inactive,inactive
[CH3][Sn]([Cl])([Cl])[Cl],inactive,inactive,inactive,inactive,inactive,inactive,inactive,,,inactive,inactive,inactive,inactive,inactive,inactive,inactive
O=NN1CCOCC1,inactive,inactive,inactive,inactive,inactive,inactive,inactive,,,inactive,inactive,inactive,inactive,inactive,inactive,inactive
Cn1c(-c2ccccc2)cc(-c2ccccc2)[n+]1C,inactive,inactive,inactive,,inactive,inactive,inactive,inactive,,inactive,12.2 µM (active) and 1.37 µM (active),2.73 µM (active) and 864 nM (active),4.32 µM (active) and 2.43 µM (active),,,inactive
CCOP(=S)(OCC)SCn1c(=O)oc2cc(Cl)ccc21,inactive,inactive,inactive,inactive,inactive,inactive,inactive,,,inactive,27.3 µM (active),32.9 µM (active) and 27.3 µM (active),46.4 µM (active) and 30.6 µM (active),inactive,inactive,
CCCCCCCCCCCCCl,inactive,inactive,inactive,inactive,inactive,inactive,inactive,,,inactive,inactive,inactive,inactive,inactive,inactive,
CCCCOC(=O)COC(=O)c1ccccc1C(=O)OCCCC,inactive,,inactive,inactive,inactive,inactive,inactive,inactive,,inactive,inactive,inactive,inactive,inactive,inactive,inactive
